Measured values: the supplement of paper PMC10849652
Targets with a hit are over-represented here; the source holds about 7,900 in all. About 0.6% of all pairs of compound and target were hits.

compound: c1cn2cc(-c3ccc4cn[nH]c4c3)nc(Nc3ccc(N4CCOCC4)cc3)c2n1 [entospletinib]; test: log2 fold change, soluble protein after heating vs DMSO (PISA); higher = thermal stabilisation; K562 cells, 10 uM, 30 min; active = over 0.2 and 3.5 SD of the protein, either way, in both replicates (recomputed)
In short: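 Thermal stability values are relative to control samples and come from duplicates. They are expressed as log2 fold changes. For measurement, K562 cells (2×10^6 cells/mL) received 10 μM compound for 30 min, and aliquots were heated for 3 min over 48°C-58°C, pooled, and extracted at 4°C in PBS with 0.5% NP-40. Soluble protein, the supernatant after 21,000xg for 90 min, was quantified by TMTpro 16plex LC-MS/MS with equalised channel sums.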

Sequence of UniProt Q9UK23 (Q9UK23 whole entry, looked up): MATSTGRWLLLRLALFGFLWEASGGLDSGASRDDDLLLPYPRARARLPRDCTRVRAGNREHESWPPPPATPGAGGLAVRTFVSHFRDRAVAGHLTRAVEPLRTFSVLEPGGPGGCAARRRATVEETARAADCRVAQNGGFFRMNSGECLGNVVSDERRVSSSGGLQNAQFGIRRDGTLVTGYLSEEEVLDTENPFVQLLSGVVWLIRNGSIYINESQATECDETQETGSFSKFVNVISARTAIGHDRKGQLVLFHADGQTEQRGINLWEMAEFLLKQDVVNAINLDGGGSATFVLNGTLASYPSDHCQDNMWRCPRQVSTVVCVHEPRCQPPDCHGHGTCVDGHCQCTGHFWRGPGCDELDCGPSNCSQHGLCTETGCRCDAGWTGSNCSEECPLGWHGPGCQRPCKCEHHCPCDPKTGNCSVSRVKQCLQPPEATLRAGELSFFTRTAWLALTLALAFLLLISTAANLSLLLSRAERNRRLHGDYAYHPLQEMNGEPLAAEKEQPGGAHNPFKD
Sequence of UniProt Q12986 (Q12986 whole entry, looked up): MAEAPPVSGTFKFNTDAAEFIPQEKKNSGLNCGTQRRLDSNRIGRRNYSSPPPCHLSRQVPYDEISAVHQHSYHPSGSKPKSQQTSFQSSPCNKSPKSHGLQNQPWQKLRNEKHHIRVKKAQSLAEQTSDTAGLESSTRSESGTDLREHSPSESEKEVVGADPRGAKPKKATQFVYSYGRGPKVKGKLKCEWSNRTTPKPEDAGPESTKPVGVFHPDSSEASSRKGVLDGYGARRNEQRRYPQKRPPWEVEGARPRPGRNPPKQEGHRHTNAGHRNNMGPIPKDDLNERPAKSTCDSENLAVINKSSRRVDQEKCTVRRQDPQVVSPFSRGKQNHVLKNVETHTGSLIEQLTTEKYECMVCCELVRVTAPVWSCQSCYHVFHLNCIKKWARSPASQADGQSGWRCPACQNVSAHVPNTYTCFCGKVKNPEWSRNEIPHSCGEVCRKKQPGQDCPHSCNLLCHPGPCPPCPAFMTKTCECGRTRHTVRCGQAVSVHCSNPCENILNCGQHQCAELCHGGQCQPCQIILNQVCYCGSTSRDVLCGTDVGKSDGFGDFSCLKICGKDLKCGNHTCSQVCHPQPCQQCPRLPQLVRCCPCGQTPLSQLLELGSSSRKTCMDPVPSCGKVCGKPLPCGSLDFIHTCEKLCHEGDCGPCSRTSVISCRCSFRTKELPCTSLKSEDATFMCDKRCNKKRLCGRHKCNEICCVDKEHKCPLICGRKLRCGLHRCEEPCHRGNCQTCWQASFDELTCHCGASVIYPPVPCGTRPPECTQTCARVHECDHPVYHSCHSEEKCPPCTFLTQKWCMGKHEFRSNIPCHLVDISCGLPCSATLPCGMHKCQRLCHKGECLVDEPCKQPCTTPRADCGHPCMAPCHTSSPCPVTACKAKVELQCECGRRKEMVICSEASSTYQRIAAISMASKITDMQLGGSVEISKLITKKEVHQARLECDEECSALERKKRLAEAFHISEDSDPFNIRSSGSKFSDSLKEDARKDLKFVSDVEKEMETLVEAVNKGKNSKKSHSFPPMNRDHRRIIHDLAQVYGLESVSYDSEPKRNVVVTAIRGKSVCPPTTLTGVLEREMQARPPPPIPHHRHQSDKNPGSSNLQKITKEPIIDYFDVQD
Sequence of UniProt Q6P1R3 (Q6P1R3 whole entry, looked up): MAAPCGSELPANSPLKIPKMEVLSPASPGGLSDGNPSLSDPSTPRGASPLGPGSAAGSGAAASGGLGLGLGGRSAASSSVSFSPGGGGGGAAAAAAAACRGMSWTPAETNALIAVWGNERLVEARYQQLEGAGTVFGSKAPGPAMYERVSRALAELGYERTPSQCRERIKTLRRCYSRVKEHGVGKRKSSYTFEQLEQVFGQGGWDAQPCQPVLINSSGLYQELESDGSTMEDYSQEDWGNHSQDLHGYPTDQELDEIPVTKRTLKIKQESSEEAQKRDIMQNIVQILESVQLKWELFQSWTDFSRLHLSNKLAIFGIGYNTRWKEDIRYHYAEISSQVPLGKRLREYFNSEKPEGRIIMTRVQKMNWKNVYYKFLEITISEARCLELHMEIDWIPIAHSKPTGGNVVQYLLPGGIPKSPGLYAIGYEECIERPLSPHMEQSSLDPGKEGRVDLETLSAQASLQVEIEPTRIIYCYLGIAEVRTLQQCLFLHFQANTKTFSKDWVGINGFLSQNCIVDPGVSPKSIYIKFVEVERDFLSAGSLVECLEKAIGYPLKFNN
Sequence of UniProt Q9BSU3 (Q9BSU3 whole entry, looked up): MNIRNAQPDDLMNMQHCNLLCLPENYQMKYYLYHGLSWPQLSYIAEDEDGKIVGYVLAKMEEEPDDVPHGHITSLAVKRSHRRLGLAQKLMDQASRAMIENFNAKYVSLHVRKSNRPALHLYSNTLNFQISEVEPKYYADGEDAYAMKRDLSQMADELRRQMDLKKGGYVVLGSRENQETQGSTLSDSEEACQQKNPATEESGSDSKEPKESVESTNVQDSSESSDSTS
Sequence of UniProt Q9NZT2 (Q9NZT2 whole entry, looked up): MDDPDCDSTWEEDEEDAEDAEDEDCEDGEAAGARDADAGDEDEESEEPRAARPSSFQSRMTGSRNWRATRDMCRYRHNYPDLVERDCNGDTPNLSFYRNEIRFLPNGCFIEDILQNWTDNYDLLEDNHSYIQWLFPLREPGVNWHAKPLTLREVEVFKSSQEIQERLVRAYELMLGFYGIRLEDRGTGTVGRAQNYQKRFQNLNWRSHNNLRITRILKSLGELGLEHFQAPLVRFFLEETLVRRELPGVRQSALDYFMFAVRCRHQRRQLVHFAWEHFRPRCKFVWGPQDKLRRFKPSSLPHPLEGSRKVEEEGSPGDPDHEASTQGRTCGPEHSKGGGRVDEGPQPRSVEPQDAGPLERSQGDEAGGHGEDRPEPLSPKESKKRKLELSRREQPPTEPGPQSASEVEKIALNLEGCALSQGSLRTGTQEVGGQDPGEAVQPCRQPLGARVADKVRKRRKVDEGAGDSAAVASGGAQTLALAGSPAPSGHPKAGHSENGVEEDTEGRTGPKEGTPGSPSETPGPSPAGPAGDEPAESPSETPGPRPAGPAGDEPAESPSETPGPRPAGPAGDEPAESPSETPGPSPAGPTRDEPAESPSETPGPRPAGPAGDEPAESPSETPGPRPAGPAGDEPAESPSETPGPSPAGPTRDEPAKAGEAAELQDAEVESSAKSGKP
Sequence of UniProt Q9BPX3 (Q9BPX3 whole entry, looked up): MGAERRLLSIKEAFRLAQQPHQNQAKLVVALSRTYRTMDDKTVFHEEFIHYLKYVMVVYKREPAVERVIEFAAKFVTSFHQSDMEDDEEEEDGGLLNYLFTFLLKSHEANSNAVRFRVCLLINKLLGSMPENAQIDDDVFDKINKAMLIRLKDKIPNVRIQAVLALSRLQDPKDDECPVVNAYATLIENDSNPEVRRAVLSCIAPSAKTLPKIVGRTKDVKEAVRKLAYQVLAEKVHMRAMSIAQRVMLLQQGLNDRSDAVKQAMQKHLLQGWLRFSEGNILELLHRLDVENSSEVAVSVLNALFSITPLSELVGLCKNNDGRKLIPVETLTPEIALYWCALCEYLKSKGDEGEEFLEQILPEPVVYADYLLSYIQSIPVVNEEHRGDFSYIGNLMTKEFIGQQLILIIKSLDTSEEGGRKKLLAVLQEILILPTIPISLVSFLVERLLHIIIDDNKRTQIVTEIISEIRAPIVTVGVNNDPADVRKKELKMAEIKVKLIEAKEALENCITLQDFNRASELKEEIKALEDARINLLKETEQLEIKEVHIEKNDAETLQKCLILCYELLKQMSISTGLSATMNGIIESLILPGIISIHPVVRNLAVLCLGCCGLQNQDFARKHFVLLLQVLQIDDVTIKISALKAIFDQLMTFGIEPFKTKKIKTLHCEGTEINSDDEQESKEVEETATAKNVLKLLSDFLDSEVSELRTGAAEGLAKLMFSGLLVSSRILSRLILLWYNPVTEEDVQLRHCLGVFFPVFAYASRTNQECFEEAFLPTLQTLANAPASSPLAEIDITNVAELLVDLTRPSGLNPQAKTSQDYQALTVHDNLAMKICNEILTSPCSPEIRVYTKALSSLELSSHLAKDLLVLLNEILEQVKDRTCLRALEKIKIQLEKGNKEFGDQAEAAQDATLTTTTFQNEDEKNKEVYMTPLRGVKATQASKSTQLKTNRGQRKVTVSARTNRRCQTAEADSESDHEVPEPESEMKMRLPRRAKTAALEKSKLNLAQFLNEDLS
Sequence of UniProt Q9BT67 (Q9BT67 whole entry, looked up): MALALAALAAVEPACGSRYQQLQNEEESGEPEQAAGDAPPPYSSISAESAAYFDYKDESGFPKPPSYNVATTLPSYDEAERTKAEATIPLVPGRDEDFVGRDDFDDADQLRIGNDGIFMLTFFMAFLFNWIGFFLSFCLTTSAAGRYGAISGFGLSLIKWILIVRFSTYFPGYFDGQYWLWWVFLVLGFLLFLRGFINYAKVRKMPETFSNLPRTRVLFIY
Sequence of UniProt Q9BV86 (Q9BV86 whole entry, looked up): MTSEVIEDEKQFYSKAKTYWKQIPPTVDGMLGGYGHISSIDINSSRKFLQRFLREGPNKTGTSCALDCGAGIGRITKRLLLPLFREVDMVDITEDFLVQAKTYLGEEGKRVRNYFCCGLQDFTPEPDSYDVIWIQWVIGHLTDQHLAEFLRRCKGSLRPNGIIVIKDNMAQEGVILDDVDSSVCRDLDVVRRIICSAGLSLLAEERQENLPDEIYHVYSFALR
Sequence of UniProt Q9BVC4 (Q9BVC4 whole entry, looked up): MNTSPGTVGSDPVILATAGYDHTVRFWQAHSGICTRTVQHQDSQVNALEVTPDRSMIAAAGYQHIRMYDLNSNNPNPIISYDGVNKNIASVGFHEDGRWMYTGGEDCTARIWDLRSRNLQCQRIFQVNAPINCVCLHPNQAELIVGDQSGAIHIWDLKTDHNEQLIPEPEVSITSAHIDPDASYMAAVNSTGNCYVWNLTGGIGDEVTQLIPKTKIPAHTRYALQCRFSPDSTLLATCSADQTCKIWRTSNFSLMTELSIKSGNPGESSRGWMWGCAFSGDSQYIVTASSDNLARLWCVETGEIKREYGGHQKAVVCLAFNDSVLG

log2 fold change, inactive:
NTMT1 (UniProt Q9BV86) 0.118
MRPS21 (UniProt P82921) -0.031
NCAPD2 (UniProt Q15021) 0.031
MRPL34 (UniProt Q9BQ48) 0.047
NUP107 (UniProt P57740) -0.072
MRPS6 (UniProt P82932) 0.046
OXSR1 (UniProt O95747) -0.058
MRPS33 (UniProt Q9Y291) 0.086
NDFIP1 (UniProt Q9BT67) -0.003
NAGPA (UniProt Q9UK23) -0.109
NUP85 (UniProt Q9BW27) 0.005
OGFR (UniProt Q9NZT2) -0.008
NA, A0A0B4J2A0 0.021
MRPS2 (UniProt Q9Y399) 0.059
NOL11 (UniProt Q9H8H0) -0.05
NCAPG (UniProt Q9BPX3) 0
MRPS9 (UniProt P82933) 0.087
MSANTD2 (UniProt Q6P1R3) -0.364
NIPSNAP2 (UniProt O75323) 0.092
NFX1 (UniProt Q12986) 0.095
MYLK (UniProt Q15746) -0.041
MLST8 (UniProt Q9BVC4) -0.06
OXA1L (UniProt Q15070) -0.014
NAA11 (UniProt Q9BSU3) -0.041
